Among the data in a collection of fitness landscapes (doi:10.1126/science.1257360) are enrichment ratio values, retold here.

B1: PhoQ; a variant is named by its letters at X, in order, P23837 (parent)
chain: MKKLLRLFFPLSLRVRFLLATAAVVLVLSLAYGMVALIGYSVSFDKTTFRLLRGESNLFYTLAKWENNKLHVELPENIDKQSPTMTLIYDENGQLLWAQRDVPWLMKMIQPDWLKSNGFHEIEADVNDTSLLLSGDHSIQQQLQEVREDDDDAEMTHSVAVNVYPATSRMPKLTIVVVDTIPVELKSSYMVWSWFIYVLSANLLLVIPLLWVAAWWSLRPIEALAKEVRELEEHNRELLNPATTRELTSLVRNLNRLLKSERERYDKYRTTLTDLTHSLKTPLXXLQXXLRSLRSEKMSVSDAEPVMLEQISRISQQIGYYLHRASMRGGTLLSRELHPVAPLLDNLTSALNKVYQRKGVNISLDISPEISFVGEQNDFVEVMGNVLDNACKYCLEFVEISARQTDEHLYIVVEDDGPGIPLSKREVIFDRGQRVDTLRPGQGVGLAVAREITEQYEGKIVAGESMLGGARMEVIFGRQHSAPKDE

Whole data set: some 140,000 sequences, median “enrichment ratio after two sorts for PhoP signalling” near 0, cut for the highest 2% near 11. The entries come from a sample that favours the highest values as a whole. Some results are limits rather than exact numbers.

The variants in this test derive from B1. Put plainly: enrichment ratio after two sorts for PhoP signalling (ratio (wild type AVST 3.29)); higher = more functional. The conditions noted are these: with PhoP (E. coli).
With FIVW, the enrichment ratio is at most 0.25.
With MRRQ, the enrichment ratio was at most 0.25.
As to KFHY, the enrichment ratio is at most 0.25.
To FGDH belongs at most 0.25; to EQSM, at most 0.25.
For the variant YMLV, the enrichment ratio is 0.756.
For NWGV, the enrichment ratio is at most 0.25.
The value for AFIT was at most 0.25; that for IIPL was at most 0.25.
To GIGW belongs 16; to GNMM, 0.333; to GIGM, 36.1.
The value for GIYM was at most 0.25; that for GIHW was at most 0.25.
Take GIWM: the enrichment ratio was at most 0.25.
The value for GIMM was 17.3; that for GIAH was 22.5; that for GNAH was at most 0.25.
The value for GNGW was at most 0.25; that for GITH was at most 0.25.
The value for GITM was 10.3.
Take RCKT: the enrichment ratio was at most 0.25.
Take KSCR: the enrichment ratio was at most 0.25.
To YPKK belongs at most 0.25.
The value for TDMP was at most 0.25.
The value for PKYN was at most 0.25; that for IVYH was at most 0.25; that for QMPA was at most 0.25.
In the case of LKRS, the enrichment ratio is at most 0.25.
Turning to KQPM, the enrichment ratio is at most 0.25.
The value for RNQP was at most 0.25.
The value for WSPR was at most 0.25.
On to NEWG, for which the enrichment ratio is at most 0.25.
To IPQP belongs at most 0.25; to MNPP, at most 0.25; to CSHW, at most 0.25.
As for PKLP, the enrichment ratio came out at 0.31.
The value for FDCK was at most 0.25; that for KLPV was at most 0.25.
As to GIMT, the enrichment ratio was found to be 12.6.
GIHF: the enrichment ratio is at most 0.25.
To GNMT belongs at most 0.25; to GITF, 18.4; to GISA, 13.
The value for GILT was 3.61; that for GIMQ was 11.4.
GNTF: the enrichment ratio is at most 0.25.
On to GNSA, for which the enrichment ratio was found to be 2.7.
To GIGQ belongs at most 0.25; to GIGG, at most 0.25.
As for GISR, the enrichment ratio was at most 0.25.
To WKTM belongs at most 0.25.
To RKLH belongs at most 0.25; to GFLH, at most 0.25; to TNCW, at most 0.25.
To LAHQ belongs at most 0.25.
Consider MIEG, for which the enrichment ratio is at most 0.25.
To RYNY belongs at most 0.25; to GIAW, 21.6; to GTMC, at most 0.25.
To GYLR belongs at most 0.25; to GNVV, 5.22; to GIMC, 17.3.
The value for GNMC was at most 0.25.
GILR: the enrichment ratio was 12.2.
To GITD belongs at most 0.25; to WIVV, at most 0.25.
With GNAW, the enrichment ratio is at most 0.25.
To GNLR belongs at most 0.25.
To GIVV belongs 11.3.
The value for MDVY was at most 0.25.
As to LSLS, the enrichment ratio is at most 0.25.
The value for IAET was at most 0.25; that for ECYK was at most 0.25.
The value for KLTV was at most 0.25.
On to LQYA, for which the enrichment ratio was at most 0.25.
On to LGNN, for which the enrichment ratio was at most 0.25.
Regarding QGIH, the enrichment ratio is at most 0.25.
To EKVT belongs at most 0.25; to YIEP, at most 0.25.
Take HLIK: the enrichment ratio is at most 0.25.
In the case of GIMG, the enrichment ratio stood at 8.1.
To GITG belongs 2.48.
GNTK: the enrichment ratio was at most 0.25.
In the case of GNLG, the enrichment ratio amounted to 5.07.
Consider GISS, for which the enrichment ratio turned out to be 13.5.
To GITK belongs 16; to GNSS, 5.64; to GILG, 12.3.
The value for GNAG was 0.269.
GIAG: the enrichment ratio is 15.6.
To GITI belongs 5.68; to GISK, 4.87.
The value for RNAN was at most 0.25.
To KNTS belongs at most 0.25; to TMDQ, at most 0.25.
For the variant AWAD, the enrichment ratio is at most 0.25.
The value for RVNY was at most 0.25; that for YHMP was at most 0.25.
To AFVI belongs at most 0.25.
On to SYPA, for which the enrichment ratio is at most 0.25.
The value for GNAS was 4.84; that for GILA was 11.3.
To GILQ belongs 17.5.
To GNLQ belongs 5.83.
For the variant GNSM, the enrichment ratio was found to be 10.6.
To GIAT belongs at most 0.25.
The value for GITA was 7.39; that for GIAS was 14.2; that for GIWI was at most 0.25.
To GISM belongs 18.4.
Regarding GIYI, the enrichment ratio was 0.548.
Take GISF: the enrichment ratio was 8.06.
To EYAS belongs at most 0.25.
Take LGCH: the enrichment ratio is at most 0.25.
To TLYV belongs 0.293.
The value for LEIN was at most 0.25; that for EYMV was at most 0.25; that for RHQP was at most 0.25.
For GICE, the enrichment ratio came to 6.08.
To GNME belongs at most 0.25; to GIME, 13.3.
To DICD belongs at most 0.25; to EHLY, at most 0.25; to FVVK, at most 0.25.
The value for ASQM was 2.47; that for ASSM was 19.3; that for KSSF was at most 0.25.
Turning to VRSM, the enrichment ratio was at most 0.25.
The value for ASSF was 11.3; that for ASGR was at most 0.25.
As to VGAL, the enrichment ratio came out at 0.829.
The value for GWCN was at most 0.25.
Consider SYML, for which the enrichment ratio is 0.252.
The value for TIML was 2.74; that for SNML was 15.9.
As for NMML, the enrichment ratio was at most 0.25.
The value for SGML was 17.4.
To STML belongs 13.4; to HEML, at most 0.25.
The value for KYML was at most 0.25; that for SMML was 14.5.
SWML: the enrichment ratio is at most 0.25.
The value for SGEL was at most 0.25; that for AVQL was at most 0.25.
The value for YNMI was 0.268; that for IVRK was at most 0.25; that for TQMH was 9.69.
The value for IKMM was at most 0.25; that for WGHD was at most 0.25.
Consider SQFI, for which the enrichment ratio is at most 0.25.
To RPFT belongs at most 0.25; to SLML, 7.15; to SRML, 4.3.
The value for SAKL was at most 0.25; that for SAML was 16.5; that for SIML was 6.65.
